Activity calls are given as the source filed them. Unless noted, how the calls were made is not given here.

Test [1] concerns Wnt5a (protein binding on small-molecule microarray). As to the kind of experiment: small molecules binding Wnt5a protein – biophysical, small-molecule microarray, 635/667 nm fluorescence, primary screen (AID 1142).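 Further: fluorescence read at 667 nm with signal to noise per printed feature.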 Conditions: 635 nm fluorescence, higher = more signal.
Test [2] is described as follows: ATP-based viability of Huh7 replicon cells – cell-based, CellTiter-Glo luminescence, basal, 48 h, cytotoxicity control for HCV replication inhibitor project, primary screen (AID 1143).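 Further: Huh7 hepatoma cells carrying a hepatitis C replication reporter with no stimulus; test concentration not given here.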 Conditions: higher = more signal, called active from +8 up or from −8 down. A general note: A replicon is a self-replicating genome or part of one, used to study replication in cells.

A short description of test [3]: Pseudomonas biofilm growth suppression – PAO1 strain, BacTiter-Glo luminescence, LB-PBS, primary screen (AID 1144). The following applies: P. aeruginosa PAO1 biofilm, 12 h, higher = more signal.
Test [4] can be described thus: basal CRE-LacZ reporter activity in PC12 – cell-based, unstimulated, primary screen (AID 1145). The following applies: no forskolin, luminescence, 4.5 h, higher = more signal, called active from +8 up or from −8 down.
Test [5] can be described thus: forskolin-driven CRE-LacZ activity in PC12 – cell-based, CRE-LacZ reporter, forskolin-stimulated, primary screen (AID 1146).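 Further: PC12 cells with 6xCRE LacZ reporter stimulated by forskolin 10 µM; beta-galactosidase reporter signal reflecting CREB driven transcription.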 Conditions: luminescence, 4.5 h, higher = more signal, called active from +8 up or from −8 down.
In test [6] the target is Streptavidin (Streptomyces avidinii) (UniProt P22629). As to the kind of experiment: compounds binding control protein streptavidin – biophysical, small-molecule microarray, 635/667 nm fluorescence, artefact control for SMM compound annotation, primary screen (AID 1147).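 Further: signal reflects streptavidin binding to arrayed compounds as a control protein.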 Conditions: higher = more signal.
Sequence of Streptavidin (Streptomyces avidinii) (P22629 whole entry, looked up): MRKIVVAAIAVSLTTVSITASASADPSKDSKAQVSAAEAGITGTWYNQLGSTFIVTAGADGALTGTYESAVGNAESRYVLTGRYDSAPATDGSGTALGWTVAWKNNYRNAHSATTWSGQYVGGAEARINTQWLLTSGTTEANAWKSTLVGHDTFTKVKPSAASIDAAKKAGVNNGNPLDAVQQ
Test [7] is described as follows: probe aInhba binding on compound microarray – biochemical, small-molecule microarray, 635/667 nm fluorescence, primary screen (AID 1148).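 Further: score merges 667nm spot fluorescence with signal-to-noise for antibody binding to printed compounds.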 Conditions: higher = more signal.
Test [8] concerns the target Torsin-1A (Homo sapiens) (UniProt O14656). As to the kind of experiment: TOR1A wild-type binding on microarray – cell lysate, small-molecule microarray, lysate, 635/667 nm, primary screen (AID 1149). Conditions: COS7 hTOR1A-WT lysate, 635 nm fluorescence, higher = more signal.
Test [9] has the same target. As to the kind of experiment: torsin A mutant lysate binding on microarrays – cell lysate, small-molecule microarray, COS7 lysate, 635/667 nm fluorescence, primary screen (AID 1150).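 Further: score pools 667 nm emission and signal to noise measuring lysate protein binding.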 The following applies: COS7 hTOR1A mutant lysate, 635 nm fluorescence, higher = more signal.
The subject of test [10] is Sonic hedgehog protein (Shh). As to the kind of experiment: Sonic hedgehog microarray binding compounds – biochemical, small-molecule microarray, 635/667 nm fluorescence, primary screen (AID 1151).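 Further: Shh protein binding to compounds spotted on small-molecule microarray slides; score combines spot fluorescence intensity with signal-to-noise across triplicate slides.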 Conditions: 635 nm fluorescence, higher = more signal.
Test [11] can be described thus: optical density shifts of acrAB sulA E. coli – strain DRC41, OD650, 48 h, E. coli filamentation inducer project, primary screen (AID 1152).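 Further: E. coli MC1000 strain DRC41 lacking acrAB efflux pump and sulA.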 The following applies: higher = more signal, called active from +8 up or from −8 down.
A short description of test [12]: probe aLefty1 binding on compound microarray – biochemical, small-molecule microarray, 635/667 nm fluorescence, primary screen (AID 1153).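 Further: score merges spot fluorescence with signal-to-noise ratio from the scanned slide images.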 The following applies: higher = more signal.
Test [13] can be described thus: plasmodial surface anion channel blockers, osmotic lysis – cell-based, P. falciparum Indochina, OD700, 1 h, primary screen (AID 1154). The following applies: P. falciparum Indochina infected RBC osmotic lysis, higher = more signal, called active from +8 up or from −8 down.
Test [14] in a line: plasmodial surface anion channel blockers, osmotic lysis – cell-based, P. falciparum Indochina, OD700, 2 h, primary screen (AID 1155).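 Further: lysis reports solute entry through the parasite surface anion channel PSAC.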 Conditions: P. falciparum Indochina infected erythrocytes, higher = more signal, called active from +8 up or from −8 down.
Test [15] can be described thus: changes in parasitized red cell lysis, either direction – P. falciparum Indochina, OD700, 3 h, PSAC antagonist project, primary screen (AID 1156). The following applies: P. falciparum-infected erythrocytes, osmotic lysis, higher = more signal, called active from +8 up or from −8 down.
A short description of test [16]: plasmodial surface anion channel blockers, osmotic lysis – cell-based, P. falciparum Indochina, OD700, 18 h, primary screen (AID 1157). The following applies: P. falciparum Indochina infected erythrocytes, osmotic lysis OD700, 18 h; higher = more signal, called active from +8 up or from −8 down.
Test [17] is described as follows: S6 kinase pathway phospho-S6 level changes – cell-based, A549, cytoblot, luminescence, serum-stimulated, primary screen (AID 1158).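 Further: serum-stimulated A549 lung adenocarcinoma cells; signal is phosphorylated S6 detected by cytoblot immunostaining with HRP secondary.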 The following applies: 5 h, higher = more signal.
Test [18] has as its target NADPH oxidase 2 (Homo sapiens) (UniProt P04839). As to the kind of experiment: compounds shifting NOX2 Amplex Red fluorescence – cell-based, HEK293-NOX2, PMA-stimulated, NOX inhibitor project, primary screen (AID 1159). Further: test concentration not given here. The following applies: 45 min, higher = more signal, called active from +8 up or from −8 down.
Test [19] addresses NADPH oxidase 4 (Homo sapiens) (UniProt Q9NPH5). As to the kind of experiment: compounds shifting NOX4 Amplex Red fluorescence – cell-based, HEK293-NOX4, tetracycline-induced, NOX inhibitor project, primary screen (AID 1160). Conditions: HEK293-NOX4, Amplex Red H2O2 fluorescence, 45 min; higher = more signal, called active from +8 up or from −8 down.
In test [20] the target is NADPH oxidase 5 (Homo sapiens) (UniProt Q96PH1). As to the kind of experiment: compounds shifting NOX5 Amplex Red fluorescence – cell-based, HEK293-NOX5, NOX inhibitor project, primary screen (AID 1161). The following applies: HEK293-NOX5, ionomycin, 45 min, higher = more signal.
Sequence of NADPH oxidase 5 (Homo sapiens) (Q96PH1 whole entry, looked up): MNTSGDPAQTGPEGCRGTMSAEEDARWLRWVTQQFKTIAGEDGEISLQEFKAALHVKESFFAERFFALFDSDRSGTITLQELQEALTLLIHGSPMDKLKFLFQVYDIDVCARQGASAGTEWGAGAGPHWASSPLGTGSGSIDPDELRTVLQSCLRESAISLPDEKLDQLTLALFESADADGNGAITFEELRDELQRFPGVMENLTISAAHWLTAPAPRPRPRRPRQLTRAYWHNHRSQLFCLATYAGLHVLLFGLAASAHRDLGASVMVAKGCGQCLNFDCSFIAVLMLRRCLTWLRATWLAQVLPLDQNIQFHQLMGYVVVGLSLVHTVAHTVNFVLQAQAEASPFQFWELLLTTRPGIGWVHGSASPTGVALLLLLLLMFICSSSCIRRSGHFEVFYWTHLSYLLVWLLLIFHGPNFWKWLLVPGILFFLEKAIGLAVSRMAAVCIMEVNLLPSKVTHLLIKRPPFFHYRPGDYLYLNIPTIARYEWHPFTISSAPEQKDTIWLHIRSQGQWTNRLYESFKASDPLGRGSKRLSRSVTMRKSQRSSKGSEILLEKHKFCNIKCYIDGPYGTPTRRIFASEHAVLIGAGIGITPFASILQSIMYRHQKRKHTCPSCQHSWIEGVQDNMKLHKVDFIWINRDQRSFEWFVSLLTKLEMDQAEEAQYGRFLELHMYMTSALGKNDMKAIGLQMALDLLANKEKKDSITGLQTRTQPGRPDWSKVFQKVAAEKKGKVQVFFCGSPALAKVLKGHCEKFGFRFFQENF

Sequence of NADPH oxidase 4 (Homo sapiens) (Q9NPH5 whole entry, looked up): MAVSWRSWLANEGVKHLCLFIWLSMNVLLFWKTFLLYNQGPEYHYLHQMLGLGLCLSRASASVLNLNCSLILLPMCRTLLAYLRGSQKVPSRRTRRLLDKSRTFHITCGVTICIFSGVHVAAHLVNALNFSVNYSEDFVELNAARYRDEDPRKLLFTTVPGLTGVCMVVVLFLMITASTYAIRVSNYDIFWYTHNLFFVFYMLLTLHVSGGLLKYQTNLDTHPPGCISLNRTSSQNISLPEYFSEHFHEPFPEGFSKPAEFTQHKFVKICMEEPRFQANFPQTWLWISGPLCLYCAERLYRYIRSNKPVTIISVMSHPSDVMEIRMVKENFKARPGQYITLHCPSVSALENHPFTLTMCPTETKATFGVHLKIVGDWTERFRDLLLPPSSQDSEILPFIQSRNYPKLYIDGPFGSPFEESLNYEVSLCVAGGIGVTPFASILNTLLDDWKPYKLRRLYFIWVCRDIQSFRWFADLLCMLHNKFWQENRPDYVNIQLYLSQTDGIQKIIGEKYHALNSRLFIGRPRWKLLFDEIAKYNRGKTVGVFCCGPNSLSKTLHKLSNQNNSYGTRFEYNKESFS
Sequence of NADPH oxidase 2 (Homo sapiens) (P04839 whole entry, looked up): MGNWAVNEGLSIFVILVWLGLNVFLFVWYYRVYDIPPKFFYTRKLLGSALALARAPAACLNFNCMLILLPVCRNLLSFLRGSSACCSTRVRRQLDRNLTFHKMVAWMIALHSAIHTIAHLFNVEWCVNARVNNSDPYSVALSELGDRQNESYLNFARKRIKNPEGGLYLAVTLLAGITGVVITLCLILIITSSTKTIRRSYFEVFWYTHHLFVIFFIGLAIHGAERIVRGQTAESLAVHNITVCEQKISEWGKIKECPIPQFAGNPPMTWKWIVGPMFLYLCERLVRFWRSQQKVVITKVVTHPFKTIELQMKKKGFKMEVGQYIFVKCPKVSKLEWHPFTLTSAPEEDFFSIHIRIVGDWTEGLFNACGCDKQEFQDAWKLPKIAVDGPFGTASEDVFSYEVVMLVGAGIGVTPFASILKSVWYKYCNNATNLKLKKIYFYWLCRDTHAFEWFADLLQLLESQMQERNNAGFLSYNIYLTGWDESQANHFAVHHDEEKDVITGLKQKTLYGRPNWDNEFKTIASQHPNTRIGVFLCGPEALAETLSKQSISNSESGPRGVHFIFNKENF
Sequence of Torsin-1A (Homo sapiens) (O14656 whole entry, looked up): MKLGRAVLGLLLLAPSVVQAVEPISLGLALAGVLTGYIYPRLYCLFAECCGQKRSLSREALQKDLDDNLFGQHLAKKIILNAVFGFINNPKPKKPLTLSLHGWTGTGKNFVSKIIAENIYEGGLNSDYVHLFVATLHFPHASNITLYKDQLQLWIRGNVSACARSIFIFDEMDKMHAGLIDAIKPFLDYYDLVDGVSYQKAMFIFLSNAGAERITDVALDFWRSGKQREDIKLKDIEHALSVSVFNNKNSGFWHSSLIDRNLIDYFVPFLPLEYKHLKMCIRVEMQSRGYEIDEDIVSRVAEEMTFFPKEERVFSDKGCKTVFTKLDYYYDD

Regarding `CO[C@H]1COC(=O)[C@H](C)COC(=O)[C@H](C)NC(=O)CC=C[C@H]1C`, the composite z-score in test [1] is 0.108; in test [6] it was -0.237; in test [7], -0.0762; with Torsin-1A (Homo sapiens) [8] it was 1.26; in the test with Torsin-1A (Homo sapiens) [9] it was 1.18; in test [10] it was 1.88. Moreover, the composite z-score in test [12] is -0.101. For the same compound, the z-score is -1.34 (inactive) in test [2]; 0.598 (inactive) in test [3]; 0.611 (inactive) in [4]; -0.506 (inactive) in [5]; 0.25 (inactive) in test [11]; 0.212 (inactive) in test [13]. The z-score is 0.0618 (inactive) in [14]; -0.0422 (inactive) in test [15]; -0.186 (inactive) in [16]; 0.0807 in [17]; 1.67 (inactive) in test [18]; 0.299 (inactive) in test [19]. The z-score in test [20] was -0.42.
Turning to `CC(=O)OC[C@H]1O[C@H](CC=NO[C@@H](C)c2cn([C@H](CO)Cc3ccccc3)nn2)C=C[C@@H]1OC(C)=O`, the composite z-score is 0.0065 in test [1]; 0.777 in [6]; -0.0963 in test [7]; 0.542 in the test with Torsin-1A (Homo sapiens) [8]; 0.692 with Torsin-1A (Homo sapiens) [9]; 0.911 in [10]. This compound showed a composite z-score in test [12] of -0.196. For the same compound, the z-score in [2] was -2.35 (inactive); in test [3] it was -0.902 (inactive); in test [4], 1.67 (inactive); in test [5], 0.114 (inactive); in [11], -0.89 (inactive); in test [13], -0.719 (inactive). Moreover, the z-score is -0.429 (inactive) in test [14]; 0.656 (inactive) in [15]; -1.23 (inactive) in [16]; 0.703 in test [17]; -2.05 (inactive) in [18]; -2.01 (inactive) in test [19]. Also, the z-score in test [20] was -1.41.
On to `COC(=O)CC=C[C@@H](C)[C@@H](C=NOC(C)CN1CCCc2nc(C)c(C)cc21)NS(=O)(=O)c1ccc(C)cc1` (stereo not given in full), for which the composite z-score in test [1] is 0.448; in test [6] it was -0.176; in test [7], 0.0982; with Torsin-1A (Homo sapiens) [8], 0.308; with Torsin-1A (Homo sapiens) [9] it was 0.309; in test [10] it was 0.791. The composite z-score in [12] worked out at 0.119. The z-score in test [2] is -0.214 (inactive); in test [3], 1.42 (inactive); in test [4], 0.0013 (inactive); in test [5], 0.541 (inactive); in test [11], 0.364 (inactive); in [13], 2.52 (inactive). In addition, the z-score is 0.584 (inactive) in test [14]; 0.201 (inactive) in [15]; 0.49 (inactive) in [16]; -0.929 in test [17]; -0.134 (inactive) in [18]; 0.283 (inactive) in test [19]. Moreover, the z-score in [20] was -0.736.
Regarding `CO[C@H]1COC(=O)CCC[C@H](C)[C@@H](OC)COC(=O)CC=C[C@@H]1C`, the composite z-score in test [1] was -0.0982; in [6], -0.256; in test [7], -0.128; with Torsin-1A (Homo sapiens) [8], 0.0956; in the test with Torsin-1A (Homo sapiens) [9] it was 0.861; in test [10], 1.34. Also, in [12], the composite z-score is -0.17. Further, the z-score in [2] was -0.0992 (inactive); in test [3], 0.132 (inactive); in test [4] it was -0.394 (inactive); in test [5], -0.24 (inactive); in [11], 0.0226 (inactive); in [13] it was -1.29 (inactive). The z-score in [14] is -1.22 (inactive); in [15], -0.315 (inactive); in test [16], -2.45 (inactive); in [17], -0.279; in [18], -0.123 (inactive); in test [19] it was -0.0115 (inactive). The z-score in [20] stood at 0.344.
For `O=C(NCCC[N+]1=CC=NC1c1ccccc1)N1CCCc2nc(-c3ccc(Br)cc3)ccc21` (stereo not given), the composite z-score in test [1] is -0.215; in [6], 0.0054; in [7] it was -0.118; with Torsin-1A (Homo sapiens) [8] it was 0.291; with Torsin-1A (Homo sapiens) [9], 0.405; in [10] it was 0.322. For the same compound, the composite z-score in test [12] is -0.164. For the same compound, the z-score is -2.49 (inactive) in test [2]; 0.616 (inactive) in [3]; -0.888 (inactive) in test [4]; -0.0384 (inactive) in test [5]; 0.315 (inactive) in [11]; 5.32 (inactive) in test [13]. In addition, the z-score was 0.705 (inactive) in [14]; 1.5 (inactive) in [15]; 0.518 (inactive) in test [16]; -0.26 in test [17]; 0.528 (inactive) in test [18]; -0.261 (inactive) in [19]. For the same compound, the z-score in [20] is -1.64.

The record behind these values is PubChem BioAssay.
